Each structure is given as a SMILES string. About 83,000 compounds went through this panel and 20% of them were active in at least one assay; those are over-represented in the sample as a whole.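 Cell lines were cultured in 96-well plates, exposed to a single compound concentration, and assessed for percent growth 48 hours later.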 A number with no mark means an inactive call. The source made the active and inactive calls. Rule for the calls: active = growth percent below 10; inactive = the rest.

Test systems include EKVX NSCLC; SN12C renal; UO-31 renal; TK-10 renal; ACHN renal; CAKI-1 renal; A498 renal; CCRF-CEM leukemia; MOLT-4 leukemia; SR leukemia; OVCAR-8 ovarian; OVCAR-5 ovarian; OVCAR-4 ovarian; SK-OV-3 ovarian; IGROV1 ovarian; OVCAR-3 ovarian; HS 578T breast; NCI/ADR-RES ovarian; RPMI-8226 leukemia.
Holding throughout (experiment): NCI-60 one-dose screen, 48 h (100 = growth as untreated, 0 = no growth, -100 = all killed)
Holding throughout (details): 10 µM unless noted

Consider `CCc1cccc2c1S/C(=C/c1ccc(OC)cc1)C2=O`, for which the growth was 93.9% with EKVX NSCLC; 49.4% in the assay with SN12C renal; 52.9% in the assay on UO-31 renal; 127% in the assay on TK-10 renal; 54.1% with ACHN renal; 6.96% (active) with CAKI-1 renal. Moreover, the growth in the assay with A498 renal was 104%; in the assay on CCRF-CEM leukemia, 35.7%; with MOLT-4 leukemia it was 34.5%; in the assay with SR leukemia it was 15.1%; in the assay on OVCAR-8 ovarian, 55.9%; in the assay with OVCAR-5 ovarian, 76%. Further, the growth with OVCAR-4 ovarian is 59.4%; with SK-OV-3 ovarian it was 79.3%; in the assay on IGROV1 ovarian, 30.4%; in the assay on OVCAR-3 ovarian it was 23.8%; in the assay with HS 578T breast it was 41.5%; in the assay on NCI/ADR-RES ovarian, 30.2%.

Take `CCOc1ccc2nc(SCc3nc4n(n3)S(=O)(=O)c3ccccc3N4C)sc2c1`: the growth was 14% in the assay on EKVX NSCLC; 22.2% with SN12C renal; -46.3% (active) in the assay with UO-31 renal; -8.01% (active) in the assay on TK-10 renal; 4.84% (active) in the assay on ACHN renal; -39.5% (active) in the assay with CAKI-1 renal. The growth in the assay with A498 renal was -25.8% (active); in the assay on CCRF-CEM leukemia it was 3.93% (active); with MOLT-4 leukemia, 4.81% (active); in the assay with RPMI-8226 leukemia, 30.7%; in the assay on OVCAR-8 ovarian, 27.7%; with OVCAR-5 ovarian it was -9.82% (active). Also, the growth was 31.2% with OVCAR-4 ovarian; 35.3% in the assay on SK-OV-3 ovarian; -30.9% (active) in the assay on IGROV1 ovarian; 37.5% with OVCAR-3 ovarian; -59.3% (active) in the assay with HS 578T breast; 6.82% (active) in the assay with NCI/ADR-RES ovarian.

Turning to `O=S(=O)(Nc1ccc(-c2nc(-c3cccc(OCCN4CCOCC4)c3)c(-c3ccnc(Br)c3)[nH]2)cc1)c1ccccc1`, the growth in the assay with EKVX NSCLC was 50.2%; with SN12C renal, 51.5%; in the assay on UO-31 renal, 20.5%; with TK-10 renal, 48.2%; with ACHN renal it was 27.1%; in the assay with CAKI-1 renal, 28.2%. Moreover, the growth in the assay on A498 renal is 53%; with CCRF-CEM leukemia it was 15.1%; in the assay on MOLT-4 leukemia, 8.11% (active); with SR leukemia, -18.7% (active); in the assay on OVCAR-8 ovarian it was 32.3%; with OVCAR-5 ovarian, 54.5%. Also, the growth is 40.6% in the assay with OVCAR-4 ovarian; 43.7% with IGROV1 ovarian; 46.1% in the assay with OVCAR-3 ovarian; 0.194% (active) with HS 578T breast; 54.1% in the assay with NCI/ADR-RES ovarian.

With `CCCCNc1nc(NN2C(=O)c3cccc4cccc(c34)C2=O)nc(-n2cnc3ccccc32)n1`, the growth in the assay on EKVX NSCLC is 71.8%; with SN12C renal it was 90.5%; in the assay with UO-31 renal, 44.1%; with TK-10 renal, 100%; with ACHN renal, 81.3%; in the assay on CAKI-1 renal, 75.6%. The growth was 35.9% in the assay with A498 renal; 96.3% with CCRF-CEM leukemia; 77.4% with MOLT-4 leukemia; 86.9% in the assay on RPMI-8226 leukemia; 93.3% in the assay with OVCAR-8 ovarian; 83.8% in the assay on OVCAR-5 ovarian. In addition, the growth is 67.7% in the assay on OVCAR-4 ovarian; 99.3% with SK-OV-3 ovarian; 80.4% with IGROV1 ovarian; 86.3% in the assay with OVCAR-3 ovarian; 81.9% in the assay with HS 578T breast; 91.5% in the assay on NCI/ADR-RES ovarian.

As for `O=C1COCCN1c1ccc(NCc2cn(C(=O)c3ccc(Cl)cc3)c3ccccc23)cc1`, the growth in the assay with SN12C renal is 74.9%; with UO-31 renal, 43.6%; with TK-10 renal, -26% (active); in the assay on ACHN renal it was 65.7%; in the assay with CAKI-1 renal, -28.7% (active); in the assay with A498 renal it was -88.9% (active). Further, the growth in the assay on CCRF-CEM leukemia is 77.1%; in the assay on MOLT-4 leukemia, 85.7%; in the assay on RPMI-8226 leukemia, 52.6%; with OVCAR-8 ovarian, 66%; in the assay with OVCAR-5 ovarian, -25.7% (active); in the assay with OVCAR-4 ovarian it was 3.22% (active). Besides, the growth was 15.7% in the assay on SK-OV-3 ovarian; -2.18% (active) in the assay with IGROV1 ovarian; 10.6% with OVCAR-3 ovarian; 72.9% with HS 578T breast; 67% in the assay on NCI/ADR-RES ovarian.

With `Cc1ccc(C(=O)NN2C(=O)CSC2c2ccc(Cl)cc2)cn1` (configuration not stated), the growth is 110% in the assay with EKVX NSCLC; 91.4% in the assay with SN12C renal; 21.8% in the assay with UO-31 renal; 128% with TK-10 renal; 96.5% in the assay on ACHN renal; 80.7% in the assay on CAKI-1 renal. Also, the growth is 164% with A498 renal; 117% with CCRF-CEM leukemia; 82.2% in the assay with MOLT-4 leukemia; 80.8% in the assay on SR leukemia; 113% in the assay on RPMI-8226 leukemia; 92.3% with OVCAR-5 ovarian. In addition, the growth is 101% in the assay with OVCAR-4 ovarian; 97.1% in the assay with SK-OV-3 ovarian; 54.8% with IGROV1 ovarian; 111% in the assay with OVCAR-3 ovarian; 130% with HS 578T breast; 93.2% in the assay on NCI/ADR-RES ovarian.

As to `N/C(=N\c1nc2ccccc2s1)NC(=O)Nc1cccc2ccccc12`, the growth in the assay on EKVX NSCLC was 40.2%; in the assay with SN12C renal, 44%; in the assay with UO-31 renal, 53.4%; in the assay on TK-10 renal, 55%; in the assay on ACHN renal it was 42.1%; in the assay with CAKI-1 renal it was 29.5%. Besides, the growth in the assay with A498 renal is -10.8% (active); with CCRF-CEM leukemia, 12.2%; in the assay with MOLT-4 leukemia, 19.9%; in the assay on RPMI-8226 leukemia, 13.8%; in the assay with OVCAR-8 ovarian, 32.9%; in the assay on OVCAR-5 ovarian, 41.1%. Moreover, the growth is 60.8% in the assay with OVCAR-4 ovarian; 40.4% in the assay with SK-OV-3 ovarian; 33.6% in the assay on IGROV1 ovarian; -14.2% (active) in the assay on OVCAR-3 ovarian; 16.6% in the assay with HS 578T breast; -7.24% (active) in the assay with NCI/ADR-RES ovarian.

As for `COc1ccc(/C=N/Nc2cc(=O)[nH]c3ccc(Cl)cc23)cc1`, the growth in the assay on EKVX NSCLC was 63.8%; in the assay on SN12C renal, 62.3%; in the assay with UO-31 renal, 94.7%; with TK-10 renal, 12.5%; with ACHN renal it was 72.7%; with CAKI-1 renal it was 86.2%. For the same compound, the growth is 80.7% with A498 renal; 38.2% in the assay with CCRF-CEM leukemia; 30.4% with MOLT-4 leukemia; 36.6% in the assay with RPMI-8226 leukemia; 69.1% in the assay on OVCAR-8 ovarian; 95.1% in the assay with OVCAR-5 ovarian. The growth in the assay with OVCAR-4 ovarian is 43.1%; in the assay with SK-OV-3 ovarian it was 95.2%; in the assay on IGROV1 ovarian, 75.7%; in the assay with OVCAR-3 ovarian, 11.8%; with HS 578T breast it was 91.7%; with NCI/ADR-RES ovarian it was 78%.

Values taken from PubChem BioAssay (NCI).
